Experimental data from PubChem BioAssay.
Active and inactive are the calls of the source.

Legend:
[1] = optical density shifts of acrAB sulA E. coli – strain DRC41, OD650, 48 h, E. coli filamentation inducer project, primary screen (AID 1152); conditions: higher = more signal, called active from +8 up or from −8 down;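 note: E. coli MC1000 strain DRC41 lacking acrAB efflux pump and sulA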
[2] = probe aLefty1 binding on compound microarray – biochemical, small-molecule microarray, 635/667 nm fluorescence, primary screen (AID 1153); conditions: higher = more signal;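 note: score merges spot fluorescence with signal-to-noise ratio from the scanned slide images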
[3] = plasmodial surface anion channel blockers, osmotic lysis – cell-based, P. falciparum Indochina, OD700, 1 h, primary screen (AID 1154); conditions: P. falciparum Indochina infected RBC osmotic lysis, higher = more signal, called active from +8 up or from −8 down
[4] = plasmodial surface anion channel blockers, osmotic lysis – cell-based, P. falciparum Indochina, OD700, 2 h, primary screen (AID 1155);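 note: lysis reports solute entry through the parasite surface anion channel PSAC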; conditions: P. falciparum Indochina infected erythrocytes, higher = more signal, called active from +8 up or from −8 down
[5] = changes in parasitized red cell lysis, either direction – P. falciparum Indochina, OD700, 3 h, PSAC antagonist project, primary screen (AID 1156); conditions: P. falciparum-infected erythrocytes, osmotic lysis, higher = more signal, called active from +8 up or from −8 down
[6] = plasmodial surface anion channel blockers, osmotic lysis – cell-based, P. falciparum Indochina, OD700, 18 h, primary screen (AID 1157); conditions: P. falciparum Indochina infected erythrocytes, osmotic lysis OD700, 18 h; higher = more signal, called active from +8 up or from −8 down
[7] = S6 kinase pathway phospho-S6 level changes – cell-based, A549, cytoblot, luminescence, serum-stimulated, primary screen (AID 1158); conditions: 5 h, higher = more signal;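 note: serum-stimulated A549 lung adenocarcinoma cells; signal is phosphorylated S6 detected by cytoblot immunostaining with HRP secondary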
[8] = molecular target: NADPH oxidase 2 (Homo sapiens) (UniProt P04839); assay: compounds shifting NOX2 Amplex Red fluorescence – cell-based, HEK293-NOX2, PMA-stimulated, NOX inhibitor project, primary screen (AID 1159); conditions: 45 min, higher = more signal, called active from +8 up or from −8 down; note: test concentration not given here
Sequence of NADPH oxidase 2 (Homo sapiens) (P04839 whole entry, looked up): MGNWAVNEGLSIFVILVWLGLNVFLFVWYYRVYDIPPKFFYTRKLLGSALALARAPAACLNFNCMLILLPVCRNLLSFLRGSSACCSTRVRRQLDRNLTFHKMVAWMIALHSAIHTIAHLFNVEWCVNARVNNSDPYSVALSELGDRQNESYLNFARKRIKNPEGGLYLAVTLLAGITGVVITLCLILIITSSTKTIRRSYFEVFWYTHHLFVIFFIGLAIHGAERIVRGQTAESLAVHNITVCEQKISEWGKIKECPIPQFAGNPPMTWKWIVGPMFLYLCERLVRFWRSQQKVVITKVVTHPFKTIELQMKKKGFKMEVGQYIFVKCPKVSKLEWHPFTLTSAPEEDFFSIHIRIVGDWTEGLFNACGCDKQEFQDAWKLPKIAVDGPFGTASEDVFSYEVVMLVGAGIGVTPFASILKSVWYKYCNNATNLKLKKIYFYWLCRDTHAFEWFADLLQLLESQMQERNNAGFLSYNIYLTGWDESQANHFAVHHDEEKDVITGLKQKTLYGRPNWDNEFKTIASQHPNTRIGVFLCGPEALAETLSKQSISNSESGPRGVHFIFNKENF

[9] = molecular target: NADPH oxidase 4 (Homo sapiens) (UniProt Q9NPH5); assay: compounds shifting NOX4 Amplex Red fluorescence – cell-based, HEK293-NOX4, tetracycline-induced, NOX inhibitor project, primary screen (AID 1160); conditions: HEK293-NOX4, Amplex Red H2O2 fluorescence, 45 min; higher = more signal, called active from +8 up or from −8 down
Sequence of NADPH oxidase 4 (Homo sapiens) (Q9NPH5 whole entry, looked up): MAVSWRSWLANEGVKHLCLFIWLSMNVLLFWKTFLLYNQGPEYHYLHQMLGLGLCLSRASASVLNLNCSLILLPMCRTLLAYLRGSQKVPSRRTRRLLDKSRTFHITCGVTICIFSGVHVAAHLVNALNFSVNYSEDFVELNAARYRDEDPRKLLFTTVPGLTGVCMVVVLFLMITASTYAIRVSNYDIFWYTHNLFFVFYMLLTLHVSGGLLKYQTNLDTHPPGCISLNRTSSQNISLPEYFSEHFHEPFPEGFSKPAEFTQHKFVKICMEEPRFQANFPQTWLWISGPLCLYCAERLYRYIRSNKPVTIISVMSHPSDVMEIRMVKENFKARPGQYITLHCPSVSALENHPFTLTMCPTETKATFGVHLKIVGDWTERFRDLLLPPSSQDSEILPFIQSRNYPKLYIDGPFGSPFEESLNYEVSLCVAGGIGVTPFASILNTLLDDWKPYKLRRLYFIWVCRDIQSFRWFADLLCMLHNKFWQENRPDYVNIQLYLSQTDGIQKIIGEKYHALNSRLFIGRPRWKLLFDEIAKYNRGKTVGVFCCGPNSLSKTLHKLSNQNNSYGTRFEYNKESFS

[10] = molecular target: NADPH oxidase 5 (Homo sapiens) (UniProt Q96PH1); assay: compounds shifting NOX5 Amplex Red fluorescence – cell-based, HEK293-NOX5, NOX inhibitor project, primary screen (AID 1161); conditions: HEK293-NOX5, ionomycin, 45 min, higher = more signal
Sequence of NADPH oxidase 5 (Homo sapiens) (Q96PH1 whole entry, looked up): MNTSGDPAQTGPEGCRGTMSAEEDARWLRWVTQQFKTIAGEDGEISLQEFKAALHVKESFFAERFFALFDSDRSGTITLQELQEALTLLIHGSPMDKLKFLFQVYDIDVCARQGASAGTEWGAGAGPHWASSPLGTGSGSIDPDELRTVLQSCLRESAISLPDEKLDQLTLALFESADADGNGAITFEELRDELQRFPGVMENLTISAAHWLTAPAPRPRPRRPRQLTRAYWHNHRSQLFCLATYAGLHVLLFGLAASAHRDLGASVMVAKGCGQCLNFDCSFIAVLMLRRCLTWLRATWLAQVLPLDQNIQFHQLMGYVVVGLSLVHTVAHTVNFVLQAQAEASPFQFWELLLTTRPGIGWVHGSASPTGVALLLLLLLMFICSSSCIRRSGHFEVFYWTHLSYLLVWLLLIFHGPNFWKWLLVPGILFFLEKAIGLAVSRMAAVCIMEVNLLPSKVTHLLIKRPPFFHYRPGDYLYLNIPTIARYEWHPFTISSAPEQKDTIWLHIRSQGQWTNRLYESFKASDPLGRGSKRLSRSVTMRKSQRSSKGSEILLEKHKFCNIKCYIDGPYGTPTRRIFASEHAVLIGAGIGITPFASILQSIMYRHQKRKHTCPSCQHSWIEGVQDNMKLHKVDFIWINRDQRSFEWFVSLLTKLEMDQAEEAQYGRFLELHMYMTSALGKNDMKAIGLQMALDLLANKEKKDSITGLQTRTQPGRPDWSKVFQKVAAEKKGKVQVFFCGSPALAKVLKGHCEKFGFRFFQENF

Row | Structure (SMILES) | z-score [1] | composite z-score [2] | z-score [3] | z-score [4] | z-score [5] | z-score [6] | z-score [7] | z-score [8] | z-score [9] | z-score [10]
1 | COCCOC(=O)N1C(=O)[C@@]2(c3cc(C#CCC(C(=O)OC)C(=O)OC)ccc31)[C@H](C(N)=O)[C@H]1C(=O)O[C@H](c3ccccc3)[C@H](c3ccccc3)N1[C@@H]2c1ccccc1OCCO | 1.08 (inactive) | -0.189 | 8.08 (active) | 2.37 (inactive) | 2.67 (inactive) | 1.05 (inactive) | 4.47 | 1.02 (inactive) | 0.826 (inactive) | -1.13
2 | CCCN1C(=O)[C@@]2(c3ccc([N+](=O)[O-])cc3)CC(=O)N(C3CCCCC3)[C@@H]2c2ccc(CO)cc21 | -1.45 (inactive) | -0.5 | -0.0987 (inactive) | 0.636 (inactive) | -0.203 (inactive) | 0.0577 (inactive) | -0.504 | -0.955 (inactive) | -0.281 (inactive) | -0.19
3 | CCCCC=C[C@@H](NC(=O)C(C)(C)C)c1ccccc1 | -2.16 (inactive) | 0.181 | 2.28 (inactive) | 1.43 (inactive) | -1.46 (inactive) | 1.45 (inactive) | -0.553 | -0.312 (inactive) | -2.16 (inactive) | 1.63
4 | CCCCCN1CC=CC23O[C@@H]4/C=C\CCCOC(=O)C4[C@H]2C(=O)N(CCCCCO)[C@@H]3C1=O (stereo not given in full) | 1.83 (inactive) | -0.255 | 0.46 (inactive) | -0.618 (inactive) | -1.29 (inactive) | -1.27 (inactive) | -0.0754 | 0.834 (inactive) | 0.0699 (inactive) | 1.41
5 | O=C1OCCC/C=C\[C@H]2OC34C=CCN(Cc5ccccc5)C(=O)[C@H]3N(CCO)C(=O)[C@@H]4C12 (stereo not given in full) | 2.28 (inactive) | -0.0536 | 1.65 (inactive) | 0.803 (inactive) | 1.82 (inactive) | 0.671 (inactive) | 0.0012 | 1.7 (inactive) | 0.571 (inactive) | 1.68
6 | O=C1OCC=C[C@H]2OC34C=CCN(Cn5nnc6ccccc65)C(=O)[C@H]3N(CCO)C(=O)[C@@H]4[C@@H]12 (stereo not given in full) | -0.683 (inactive) | -0.101 | 0.813 (inactive) | 0.531 (inactive) | 0.268 (inactive) | 0.55 (inactive) | -0.376 | 1.17 (inactive) | 0.99 (inactive) | 1.38
7 | CN1C(=O)C2CC=C(C3=CCO[C@@H]3[C@H]3CCCN3S(=O)(=O)c3ccccc3[N+](=O)[O-])CC2C1=O (stereo not given in full) | -0.62 (inactive) | -0.191 | 5.38 (inactive) | 0.672 (inactive) | -0.604 (inactive) | -0.0627 (inactive) | -0.307 | 0.278 (inactive) | 1.22 (inactive) | 0.32
8 | COc1ccc(C(O)C2C=CC3C(=O)N(c4ccccc4)C(=O)C3N2Nc2ccccc2F)c2ccccc12 (stereo not given) | -0.462 (inactive) | 1.16 | 3.82 (inactive) | 1.71 (inactive) | 0.419 (inactive) | 1.05 (inactive) | -0.593 | -0.232 (inactive) | -1.7 (inactive) | -2.13
9 | O=C1C2C=CC(C(O)C3CCCCC3)N(Nc3ccccc3F)C2C(=O)N1c1ccccc1 (stereo not given) | 0.128 (inactive) | 0.483 | 1.11 (inactive) | 0.304 (inactive) | 2.77 (inactive) | -0.743 (inactive) | 2.15 | -2.64 (inactive) | -4.15 (inactive) | -4.19
10 | COC(=O)[C@]1(Cc2ccccc2CN=[N+]=[N-])N=C(c2ccc(OCCCO)cc2)O[C@@H]1c1ccccc1N=[N+]=[N-] | 0.204 (inactive) | 0.167 | 31.1 (active) | 28.4 (active) | 0.444 (inactive) | 7.23 (inactive) | -0.424 | -0.938 (inactive) | 0.298 (inactive) | 1.44
11 | C=CC[C@H](O)c1ccc(O)c(F)c1 | -0.421 (inactive) | -0.555 | 0.307 (inactive) | 0.131 (inactive) | -0.304 (inactive) | 0.255 (inactive) | -0.165 | -1.32 (inactive) | -0.305 (inactive) | 0.113
12 | CO[C@H]1O[C@H](CO)[C@@H](OC(=O)CCc2ccccc2)[C@@H]2OC(=O)[C@@H](Cc3ccc4ccccc4c3)C/C=C/C[C@H](Cc3ccc4ccccc4c3)C(=O)O[C@@H]12 | 0.411 (inactive) | -0.949 | 2.85 (inactive) | -0.498 (inactive) | -1.88 (inactive) | -1.71 (inactive) | 0.795 | 1.5 (inactive) | -0.27 (inactive) | -0.995
13 | COC(=O)[C@@]1(Cc2ccc(F)cc2)[C@H]2c3cc(C(=O)N(C)C)n(Cc4cccc5ccccc45)c3C[C@H]2CN1C(=O)c1ccccc1 | -1.92 (inactive) | 0.0568 | 8.44 (active) | 1.29 (inactive) | 1.07 (inactive) | 1.28 (inactive) | -0.779 | 0.105 (inactive) | -3.8 (inactive) | 0.592
